Screening results deposited in PubChem BioAssay by several laboratories.
Shown are actives, neighbours in structure and some others; about 1.4% of the full set was active somewhere.
MsrA act – bovine MsrA enzyme activators, primary screen, biochemical, absorbance, HTS | Methionine sulfoxide reductase A (Bos taurus) | purified bovine MsrA, absorbance read-out | activation, % at 10.6 µM | AID 602163, 2012 | hit rate 0.3% among 360,000; in the data active means activation above about 7.5%;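 further: 0% = vehicle and 100% = reference activator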
pCIP destab – p/CIP-EGFP fusion destabilizers, primary screen, fluorescence, F442A cells; hit rate 0.01% among 290,000; Q05BA5; 16 h; decrease of EGFP signal, % at 10 µM;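 active means EGFP signal decrease of at least 30% at 10 µM or well 3 SD below plate mean, unless failing retest; inactive means the rest, including hits failing retest or dose response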
14-3-3 Bad PPI – inhibitors of 14-3-3 zeta/Bad binding, primary screen, biochemical, TR-FRET, bovine 14-3-3 zeta; inhibition, % at 21.7 µM; AID 781, 2007; hit rate 0.71% among 220,000; TR-FRET 14-3-3zeta/Dy647-pBad peptide displacement, 1 h; 14-3-3 protein zeta/delta (Bos taurus), P63103;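 active means inhibition above about 70%, limit read from the data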;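 further: 0% = full 14-3-3 plus peptide FRET controls and 100% = background without 14-3-3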
Target sequence (P63103 whole entry, looked up): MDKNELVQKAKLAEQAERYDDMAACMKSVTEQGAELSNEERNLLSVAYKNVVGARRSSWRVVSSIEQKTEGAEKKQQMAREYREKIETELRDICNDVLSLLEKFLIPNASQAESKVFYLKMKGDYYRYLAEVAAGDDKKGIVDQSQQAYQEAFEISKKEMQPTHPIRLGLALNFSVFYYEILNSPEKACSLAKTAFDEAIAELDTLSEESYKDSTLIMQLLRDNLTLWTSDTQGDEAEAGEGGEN
MsrA inh – bovine MsrA enzyme inhibitors, primary screen, biochemical, absorbance, HTS; purified bovine MsrA, absorbance read-out; AID 651718, 2012; inhibition, % at 15.5 µM; hit rate 0.75% among 360,000; in the data active means inhibition above about 4.5%;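 further: 0% = vehicle wells with enzyme and 100% = reference inhibitor wells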
Starred values were filed as active, the others as inactive; [ ] = dose if it differs, or a comment.

What do the screens show for `COc1cc(NC2c3ncccc3C(=O)N2Cc2ccco2)cc(OC)c1` (stereo not drawn)?
MsrA act: -5; pCIP destab: -7; 14-3-3 Bad PPI: 82*; MsrA inh: 1

Results for O=C(O)[C@H](Cc1ccccc1)NC(=O)C(c1ccccc1)(c1ccccc1)c1ccccc1 ?
MsrA act: -3; pCIP destab: -5; 14-3-3 Bad PPI: 88*; MsrA inh: -1

How did COCc1cc(N2CCN(C(=O)OC(C)(C)C)C[C@H]2C)ccc1N1CC[C@H](O)C1 do in these assays?
MsrA inh: -1

What do the screens show for `CC1CCCC(NC(=O)C2CCC(CNc3c(N4CCCC4)c(=O)c3=O)CC2)C1C` (stereo not drawn)?
MsrA act: -2; pCIP destab: 1; 14-3-3 Bad PPI: -4; MsrA inh: -1

What do the screens show for `COc1cc(CNc2ccccc2SC)cc(OC)c1OC`?
MsrA act: -8; pCIP destab: -8; 14-3-3 Bad PPI: 40; MsrA inh: 0

What do the screens show for `CC(=O)Nc1ccc(C(=O)Nc2cccc(-c3cnc4ccccc4n3)c2)cc1`?
MsrA act: -2; pCIP destab: 1; 14-3-3 Bad PPI: 81*; MsrA inh: 0

How did O=C(CO/N=C/c1ccccc1OC(F)F)N1CCc2ccccc21 do in these assays?
MsrA act: -3; pCIP destab: -18; 14-3-3 Bad PPI: 84*[fluorescence artefact?]; MsrA inh: -1

Results for COc1ccc(CC(=O)n2nc(-c3ccccc3)nc2NCc2ccco2)cc1 ?
MsrA act: -1; pCIP destab: -2; 14-3-3 Bad PPI: 78*; MsrA inh: -1

What do the screens show for `Nc1ccc(N2CCN(c3ccc(F)cc3)CC2)cc1`?
MsrA act: -3; pCIP destab: -1; 14-3-3 Bad PPI: -4; MsrA inh: 1

How did O=C(CCO)c1ccc(O)cc1 do in these assays?
MsrA act: -9; pCIP destab: 3; 14-3-3 Bad PPI: 75*; MsrA inh: 1

What do the screens show for `COc1ccc(/C=C/C(=O)Nc2nc(C)cc(C)n2)cc1OC`?
MsrA act: -6; pCIP destab: -16; 14-3-3 Bad PPI: -11; MsrA inh: 4.9*

How did Cc1ccccc1NC(=O)Cn1c(O)c(N=NC(=O)c2ccccc2O)c2ccccc21 do in these assays?
MsrA act: 2; pCIP destab: -5; 14-3-3 Bad PPI: 92*[fluorescence artefact?]; MsrA inh: 0

How did O=C(CC1CCCC1)N[C@@H](Cc1cccnc1)C(=O)N1CCC[C@H]1C(=O)NCCc1ccccc1Cl do in these assays?
MsrA inh: 1

Results for NNc1nc(N)c2c(n1)-c1ccccc1CC21CCCC1 ?
MsrA act: -6; pCIP destab: 12; 14-3-3 Bad PPI: 82*[fluorescence artefact?]; MsrA inh: 2

How did CCOC(=O)c1cnc2c(ccc3ccccc32)c1Cl do in these assays?
MsrA act: -5; pCIP destab: 2; MsrA inh: -1

Results for CC1(C)CC(=O)C=C(Nc2cccc(F)c2)C1 ?
MsrA act: -4; pCIP destab: 0; MsrA inh: 3

Results for Cc1ccc(CSCC(=O)NCc2ccco2)cc1 ?
MsrA act: 0; pCIP destab: -14; 14-3-3 Bad PPI: 89*; MsrA inh: -1

What do the screens show for `Cc1cc(C)c(S(=O)(=O)Nc2cc(SCC(=O)O)c(O)c3ccccc23)cc1C`?
pCIP destab: -1; 14-3-3 Bad PPI: 68

What do the screens show for `Cc1cc(=O)oc2cc(OCc3ccc(C(=O)OCC(=O)Nc4ccc(N(C)C)cc4)cc3)ccc12`?
MsrA act: -1; pCIP destab: 0; 14-3-3 Bad PPI: 79*; MsrA inh: 2

How did Cc1ccc(NC(=O)OC[C@@H]2CSCCS(=O)(=O)N2)cc1 do in these assays?
MsrA inh: 2

What do the screens show for `CCCC(c1nnnn1C1CCCC1)N1CCN(c2ccccc2F)CC1` (stereo not drawn)?
MsrA act: 0; pCIP destab: -12; 14-3-3 Bad PPI: 81*; MsrA inh: 0

What do the screens show for `OCCN1CCN(CC(O)COc2ccc(-c3ccccc3)cc2)CC1` (stereo not drawn)?
MsrA act: -11; pCIP destab: 2; 14-3-3 Bad PPI: 84*; MsrA inh: 0

What do the screens show for `COC(=O)[C@]12C[C@H](CC(=O)NCc3cccc(C(F)(F)F)c3)C(=O)N(Cc3ccccc3)C1=C[C@H](C(C)C)O[C@@H]2C1CC1`?
MsrA inh: 0

What do the screens show for `Cc1nc(NC(=O)c2ccccc2)sc1-c1csc(Nc2cccc(Cl)c2)n1`?
pCIP destab: -9; 14-3-3 Bad PPI: 86*

How did CC(C)C[C@H](NC(=O)c1nccs1)C(=O)N1CCC[C@H]1C(=O)NCc1ccccc1 do in these assays?
MsrA inh: 0

Results for COc1ccc(N=Cc2c(O)n(-c3ccc(OC)cc3)c(=O)c3ccccc23)cc1 ?
MsrA act: -11; pCIP destab: -1; 14-3-3 Bad PPI: 75*; MsrA inh: 1

What do the screens show for `COc1ccc(CN2CCN(Cc3ccc4ccccc4c3)CC2)cc1OC`?
MsrA act: -5; pCIP destab: -13; MsrA inh: 0

How did O=C(O)C1CCN(c2ccc(S(=O)(=O)N3CCOCC3)cc2[N+](=O)[O-])CC1 do in these assays?
MsrA act: -4; pCIP destab: 10; 14-3-3 Bad PPI: 89*; MsrA inh: 0

How did COCCNc1nc(-c2cc(C)n(CCc3ccc(OC)cc3)c2C)cs1 do in these assays?
MsrA act: -3; pCIP destab: 4; 14-3-3 Bad PPI: 60; MsrA inh: -1

How did CCN(CC)CC1C(=O)N(c2ccc(OC)cc2)C1c1ccccc1 (stereo not drawn) do in these assays?
MsrA act: 0; pCIP destab: -5; MsrA inh: -1

Results for CN(C)S(=O)(=O)c1cccc(NC(=O)COC(=O)c2cccnc2Cl)c1 ?
MsrA act: -1; MsrA inh: -1

What do the screens show for `O=C(/C=C1\C(=O)Nc2ccccc21)/C=C1\C(=O)Nc2ccccc21`?
MsrA act: -4; pCIP destab: -6; 14-3-3 Bad PPI: 93*; MsrA inh: -1

How did CCc1ccc(S(=O)(=O)/N=C2\C=CC(=O)c3ccccc32)cc1 do in these assays?
pCIP destab: 6; 14-3-3 Bad PPI: -3

How did COc1ccccc1-c1cc(C(F)(F)F)nc(N2CCN(c3ccccc3)CC2)n1 do in these assays?
MsrA act: -1; pCIP destab: -18; 14-3-3 Bad PPI: -5; MsrA inh: 1

How did CC(C)CC(=O)N1CCN(CC2CC=CCC2)CC1 (stereo not drawn) do in these assays?
MsrA act: -1; pCIP destab: -2; 14-3-3 Bad PPI: 77*; MsrA inh: -1

Results for Cn1cnc([N+](=O)[O-])c1Sc1nc(N)nc2c1ncn2C1OC(CO)C(O)C1O (stereo not drawn) ?
MsrA act: -3; MsrA inh: 4

Results for O=C(Cc1c[nH]c2ccccc12)Nc1ccc(Nc2cccnc2)c(-c2ccc(-c3ccccc3)cc2F)c1 ?
MsrA inh: 3

How did NS(=O)(=O)c1cc(C(=O)NCC2CCCCC2)ccc1Cl do in these assays?
MsrA act: -2; pCIP destab: 0; MsrA inh: -2

How did N#C/C(=C\C1=C(N2CCOCC2)C(=C\c2ccc(Cl)cc2)/CC1)C(=O)Nc1ccccc1F do in these assays?
MsrA act: -3; pCIP destab: -9; 14-3-3 Bad PPI: 73*[fluorescence artefact?]; MsrA inh: 1
